Molecules are shown by their SMILES. Screen size: about 52,000 compounds; about 1,700 (3.3%) were called active. This excerpt belongs to a sample that is enriched for actives. Values without a mark were called inactive. Rule as the data show it: active = survival mostly below about 52% (no sharp cut-off); inactive = mostly above about 56%.

The results in this text go back to PubChem BioAssay AID463173 (ICCB-Longwood Screening Facility, Harvard Medical School, 2010).

The subject of the test is Wild type. Briefly: growth inhibition of S. aureus wild type versus tarO mutant, primary screen, teichoic acid synthesis inhibitors, RN4220, OD600 (AID 463173). As to conditions: S. aureus RN4220 wild type/DeltatarO growth, OD600, 18 h, stronger effect = lower value, screened at 18.75 µg/mL (by protocol).
Take `COc1ccc(-c2noc(CSc3nnc(Cc4ccccc4)n3-c3cccc(C)c3)n2)cc1`: the survival was 67%.
With `Cc1cc(C)cc(NC(=O)C(C)N2Cc3ccccc3C2=O)c1` (stereo unspecified) the figure was 63%.
To `Cc1cccc(-n2ncc3c(Nc4ccc(Oc5ccc(Cl)cc5)cc4)ncnc32)c1` belongs 88%; to `CCc1nn2c(=O)cc(COC(=O)c3cccs3)nc2s1`, 89%.
With `CCOC(=O)N1CCc2c(sc3c2c(=O)n(Cc2ccccc2)c(=O)n3CC(=O)Nc2ccc(F)cc2)C1` the figure was 87%; with `COc1ccc(S(=O)(=O)c2cnc3cc(OC)c(OC)cc3c2N2CCCC(C)C2)cc1` (stereo unspecified), 84%; with `CC1CCCN(C(=O)CSc2c3c(nc4cc(Cl)ccc24)CCCC3)C1` (stereo unspecified), -1% (active).
In the case of `CC(=O)Nc1ccc(NC(=O)C2CCN(c3c(NC(C)=O)c(C)nn3-c3ccccc3)CC2)cc1`, the survival is 63%.
With `CCOc1ccc(-n2c(SCC(=O)N3CCCC3)nc3c([nH]c4ccccc43)c2=O)cc1` the figure was 73%; with `CCOc1ccc(C(=O)N(C)CC2COc3ccccc3O2)cc1` (stereo unspecified), 98%.
Regarding `Cn1c(=O)c(=O)n(C)c2cc(NC(=O)c3cccc(F)c3)c(Cl)cc21`, the survival is 71%.
In the case of `COC(=O)c1cc2sccc2n1Cc1ccc(F)cc1`, the survival was 135%.
Turning to `Cc1ccc(S(=O)(=O)c2cn(C)c3cc(N4CCCCC4)c(F)cc3c2=O)cc1`, the survival is 74%.
To `Cc1ccc2nc(N3CCN(c4ccccc4)CC3)c3nnnn3c2c1` belongs 78%; to `Cc1ccc(S(=O)(=O)Nc2cc3c(cc2C)n(C)c(=O)c(=O)n3C)cc1`, -4% (active); to `Cc1ccc(OCc2nc3ccccc3n2CC(C)C)cc1`, -1% (active).
Consider `CSc1ncc(C(=O)NCc2cccc(C)c2)c(-c2ccccc2)n1`, for which the survival is 65%.
To `COc1ccc(CNC(=O)c2cc3c(=O)n(Cc4cccs4)ccc3nc2C)cc1` belongs 10% (active); to `CCOc1ccccc1CNC(=O)c1cnn(-c2ccc(C)cc2)c1-n1cccc1`, 10% (active).
With `CCc1ccc(NC(=O)C2CCN(c3nn4cc(-c5ccc(OC)cc5)nc4s3)CC2)cc1` the figure was 71%.
To `CCCn1cnc2cc(NCc3ccccc3OCC)ccc21` belongs 61%; to `CC(=O)c1cc2c(cc1N/C(=N/S(=O)(=O)c1ccc(Cl)cc1)c1ccc(F)cc1)OCO2`, 80%; to `Cc1nccn1S(=O)(=O)c1c(C(C)C)cc(C(C)C)cc1C(C)C`, 119%.
As for `Cc1ccc(SCc2nc(-c3ccc(C(=O)Nc4cc(C)ccc4C)cc3)oc2C)cc1`, the survival is 129%.
To `CCCNC(=O)c1ccc2c(c1)sc1nc(-c3ccc(C)cc3)cn12` belongs 103%; to `Cc1ccccc1OCCn1cc(C(=O)C2CCCCC2)c2ccccc21`, 124%; to `CCOC(=O)c1ccccc1NC(=O)C(=O)Nc1ccc2nc3n(c(=O)c2c1)CCCCC3`, 123%.
With `COc1ccc(NC(c2ccc(F)cc2)c2nnc(-c3ccccc3Cl)o2)cc1Cl` (stereo unspecified) the figure was 88%; with `COc1cc(Cl)c(C)cc1NC(=O)c1cnc2c(-c3cccc(C)c3)c(C)nn2c1C`, 14% (active).
Consider `Cc1ccc(CNC(=O)CN2Cc3ccccc3C2=O)cc1`, for which the survival is 76%.
With `Cc1ccccc1C(=O)Nc1ccc2c(c1)CCCN2C(=O)c1cccs1` the figure was 77%; with `CCN(CC)c1nc2c(S(=O)(=O)c3ccccc3)nnn2c2ccc(Cl)cc12`, 9% (active).
With `Cc1cc2nsnc2c(S(=O)(=O)NCC(=O)O)c1C` the figure was 99%; with `CCOC(=O)c1sc2cccc(F)c2c1S(=O)(=O)Nc1ccccc1F`, 124%; with `Cc1cccc(-c2nc(CCNC(=O)Cc3ccccc3)cs2)c1`, -1% (active).
Consider `CCOC(=O)n1c(SCC)nc2ccccc21`, for which the survival was 104%.
As to `Cc1c(Cl)cccc1NC(=O)C1CCN(c2ncnc3c2nc2n3CCCCC2)CC1`, the survival is 129%.
To `CCc1ccc(CNC(=O)C(C)n2ccc3cc(S(=O)(=O)N4CCCCCC4)ccc32)cc1` (stereo unspecified) belongs 75%; to `Cc1ccc2nc(Cl)c3cc(C(=O)NC4CCC(C)CC4)sc3c2c1` (stereo unspecified), 72%; to `Cc1nc(Nc2ccc(Cl)cc2)cc(-c2ccccc2)n1`, -2% (active).
Take `CCC1CCCCN1CCCNC(=O)c1[nH]c2ccccc2c1Sc1ccc(Cl)cc1` (stereo unspecified): the survival was -1% (active).
With `Cc1cccc(-c2nc3scc(CCNC(=O)c4ccc(Br)o4)n3n2)c1` the figure was 74%.
To `CCc1c(C)nc2cc(-c3ccccc3)[nH]n2c1=O` belongs 106%; to `CCCCCC(=O)N1c2ccccc2C(C)(c2ccccc2)CC1(C)C` (stereo unspecified), -2% (active); to `CSc1ccc(CCNC(=O)CCc2c(C)nc3cc(-c4ccccc4)nn3c2C)cc1`, 86%.
To `COc1cccc(-c2nc(CS(=O)(=O)CC(=O)NCCc3ccc(OC)cc3OC)c(C)o2)c1` belongs 83%; to `Cc1ccc(NC(=O)CCC(=O)N2Cc3ccccc3Oc3ncccc32)cc1F`, 82%.
Regarding `CCCN(CCC)CCNC(=O)c1cc(-c2ccc(Br)s2)nc2ccccc12`, the survival was 80%.
With `CCC1=Nc2cc(C(=O)N3CCC(C)CC3)ccc2Sc2ccc(C)cc21` the figure was -1% (active).
On to `O=S(=O)(c1ccc2nc(N3CCN(c4ccccc4)CC3)ccc2c1)N1CCCCC1`, for which the survival was 1% (active).
With `Cc1n[nH]c(=S)n1CC(=O)N1c2ccccc2CCc2ccccc21` the figure was 102%.
To `Fc1ccc(Cn2c(-c3cccc(Br)c3)nc3ccccc32)cc1` belongs 120%; to `CCC(C)(C)n1nnnc1C(c1ccccc1OC)N1CCN(C(=O)c2ccco2)CC1` (stereo unspecified), 105%.
To `Cc1ccc(-c2nc(CS(=O)CC(=O)N3CCN(c4ccc(Cl)cc4)CC3)c(C)o2)cc1` (stereo unspecified) belongs 73%; to `CCC1CCCCN1C(=O)c1sc(-n2nc(C)c(Cc3ccccc3)c2C)nc1C` (stereo unspecified), 72%.
Take `O=C(CC1N=C2c3ccccc3N=C(SCC(=O)Nc3cccc(Cl)c3)N2C1=O)NCc1cccs1` (stereo unspecified): the survival was 82%.
To `COc1ccc(NS(=O)(=O)c2ccc3[nH]c4c(c3c2)CCCCC4)cc1` belongs 127%.
To `CCOc1ccc(NC(=O)CCCn2c(C)c3cnn(-c4ccccc4)c(=O)c3c2C)cc1` belongs 89%; to `CC(C)(C)OC(=O)N1CCC(c2c(C(=O)N3CCN(c4ncccn4)CC3)cnn2-c2ccc(F)cc2)CC1`, -1% (active).
To `COc1ccc(Cl)cc1NC(=O)C1CCN(c2nnc(C)c3c(C)n(-c4ccccc4)nc23)CC1` belongs 66%.
In the case of `CCn1c2ccccc2c2cc(NC(=O)COc3cccc(C)c3)ccc21`, the survival is 34%.
